GPR151 ag – activators of human GPR151. PathHunter beta-arrestin GPR151 cells, luminescence. activation, % at 11.2 µM. AID 1508602. 1% of 650,000 active. Q8TDV0; in the data active means activation above about 4.9%;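 further: 0% = median of compound wells and 100% = cells with positive control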
MITF primary – human MITF inhibition, primary screen; O75030; AlphaScreen MITF homodimerization, bead proximity signal; AID 1259374; 0.91% of 650,000 active; inhibition, % at 2.6 µM; in the data active means inhibition above about 50%;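 further: 0% = vehicle wells with protein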
Target sequence (O75030 whole entry, looked up): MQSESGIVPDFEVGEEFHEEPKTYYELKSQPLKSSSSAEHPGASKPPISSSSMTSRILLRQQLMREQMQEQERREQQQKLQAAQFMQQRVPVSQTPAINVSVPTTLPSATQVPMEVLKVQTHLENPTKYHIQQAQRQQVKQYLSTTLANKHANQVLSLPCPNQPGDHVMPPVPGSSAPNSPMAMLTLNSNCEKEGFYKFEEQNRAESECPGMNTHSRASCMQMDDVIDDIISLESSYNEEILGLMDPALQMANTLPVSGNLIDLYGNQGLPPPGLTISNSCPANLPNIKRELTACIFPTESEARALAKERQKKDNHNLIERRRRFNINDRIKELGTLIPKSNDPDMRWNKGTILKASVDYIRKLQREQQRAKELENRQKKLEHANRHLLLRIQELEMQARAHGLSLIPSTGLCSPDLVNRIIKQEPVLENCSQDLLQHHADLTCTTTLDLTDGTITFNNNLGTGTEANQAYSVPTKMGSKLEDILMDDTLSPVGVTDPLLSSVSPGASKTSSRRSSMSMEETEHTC
TEAD-YAP inh – TEAD-YAP interaction inhibition; 1.4% of 640,000 active; inhibition, % at 9.12 µM; HEK-TIYL cells, TEAD-Gal4/YAP UAS-luciferase luminescence; AID 1259422; in the data active means inhibition above about 32%;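 further: 0% = median of test compound wells and 100% = reference inhibitor wells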
FBW7 act – human FBW7 E3 ligase activation, primary screen; 0.13% of 650,000 active; Q969H0; AlphaScreen FBW7–phospho-cyclin E peptide binding, activator screen; normalized activity (activation), % at 26.1 µM; in the data active means normalized activity above about 1.9%;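 further: purified mutant Fbw7 with reduced substrate affinity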
MITF confirm – human MITF inhibition, confirmation; shares compounds with MITF primary; AID 1259372; 16% of 4,700 active; AlphaScreen MITF homodimerization, biotin/His-MITF beads; inhibition, % at 2.6 µM;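 active means inhibition above a cutoff derived from the DMSO control wells, cut at about 28% in these data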;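 further: 0% = MITF dimer wells with DMSO only; inhibitors lower the bead chemiluminescence by keeping MITF from dimerizing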
AlphaScreen intf2 – AlphaScreen optical interference, counter-screen. inhibition, % at 2.6 µM. LysRS AlphaScreen counterscreen, signal interference, triplicate. 7.6% of 4,700 active. AID 1259376. shares compounds with MITF primary;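 active means inhibition above a cutoff derived from the DMSO control wells, cut at about 30% in these data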
GPR151 conf act – human GPR151 activation, confirmation screen; shares compounds with GPR151 ag; GPR151 PathHunter beta-arrestin cells, luminescence, 90 min; % of EA-reagent control over plate median; activation, % at 11.2 µM; 6,700 tested, under 10 active; AID 1508609;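 active means mean percent activation across replicates above the confirmation screen cutoff of 4.91%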
GPR119 counter – activates human GPR119 in a GPR151 counter-screen; shares compounds with GPR151 ag; GPR119 PathHunter beta-arrestin cells, luminescence, 90 min; 0 = compound-well median, 100 = enzyme-acceptor control; activation, % at 11.2 µM; 0.3% of 6,700 active; AID 1508611;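 active means mean percent activation in the counterscreen above 29.09%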;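 further: counterscreen on off-target GPR119 to flag nonselective hits from the GPR151 activator screen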
Starred values were filed as active, the others as inactive; / = no result given. Most compounds without a hit are left out; they make up all but 3.5% or so of the library.

SMILES	GPR151 ag	MITF primary	TEAD-YAP inh	FBW7 act	GPR151 conf act	GPR119 counter	others
O=C1C2C(c3ccccc3)OC3(C(=O)c4ccccc4C3=O)C2C(=O)N1CCc1ccc(F)cc1 (stereo not given)	7.5*	0.3	-2.2	-0.1	0.0	8.8
CCOc1ccccc1NC(=O)c1ccc(F)c(S(=O)(=O)N2CCN(c3ccccn3)CC2)c1	6.0*	4.0	9.9	-0.2	-0.6	-1.9
C=CCNCCCOc1ccc(Cl)c(C)c1	-3.4	-4.3	-1.9	0.0	/	/
COc1cc(C(=O)n2nc(N)c3cc4ccc(C)cc4nc32)cc(OC)c1OC	7.8*	1.9	41.0*	-0.1	1.4	11.0
O=S(=O)(c1cccc2nsnc12)N1CCC(CO)(Cc2ccccc2)CC1	-0.7	5.3	0.2	-0.1	/	/
Cc1cc(C)c(C#N)c(SCC(=O)Nc2ccccc2C(=O)O)n1	1.8	9.7	8.2	0.5	/	/
O=C1C2C(c3ccc(F)cc3)OC3(C(=O)c4ccccc4C3=O)C2C(=O)N1Cc1ccccc1 (stereo not given)	5.6*	9.6	13.8	0.1	-0.4	4.6
CCN1CCN(CCOc2ccc(Cl)c(C)c2C)CC1	7.7*	75.0*	-0.3	0.0	1.2	0.6	MITF confirm=12.6;AlphaScreen intf2=10.5
Cc1ccc(OCCCN2CCN(C)CC2)c([N+](=O)[O-])c1	5.2*	75.5*	10.7	-0.2	-0.3	-6.1	MITF confirm=-6.9;AlphaScreen intf2=-3.5
Brc1c(OCCCN2CCNCC2)ccc2ccccc12	17.5*	55.7*	-18.4	-0.4	0.3	-5.2	MITF confirm=6.2;AlphaScreen intf2=-1.5
Cc1ccc(N(Cc2ccc(Br)cc2)C(=O)c2cccc3ccccc23)cc1	0.8	-9.0	-6.1	0.0	/	/
O=C(Oc1ccc2c(-c3cc4ccccc4oc3=O)cc(=O)oc2c1)C1CC1	9.2*	-2.1	7.8	0.0	-0.5	1.4
CCCCn1c(=O)c2c(nc3n(-c4ccc(C(=O)OCC)cc4)c(C)cn23)n(C)c1=O	5.6*	14.7	6.4	0.3	1.3	-10.5
COCCNC(=O)CN1C(=O)COc2ccc(Cl)cc21	7.8*	4.9	-0.7	-0.1	-0.2	3.6
CCOc1ccc(S(=O)(=O)N(CC(=O)NCCSc2ccccc2)c2ccccc2)cc1	5.7*	2.8	7.2	-0.1	1.9	20.8
C/C(N)=C(/C#N)C(=O)COC(=O)c1cn(-c2ccccc2)nc1-c1ccccc1	-1.4	13.2	0.4	0.3	/	/
COc1ccccc1N1CCN(S(=O)(=O)c2ccc(Br)cc2C)CC1	8.5*	-17.4	-6.5	-0.1	0.3	-7.3
O=[N+]([O-])c1ccccc1OCCCOc1ccccc1[N+](=O)[O-]	2.2	11.9	-70.5	0.0	/	/
CCOc1ccccc1NC(=O)c1ccc(F)c(S(=O)(=O)N2CCN(c3ccccc3F)CC2)c1	-0.9	-2.9	0.6	-0.2	/	/
CCOC(=O)CNC(=O)C(Cc1ccccc1)NC(=O)OCc1ccccc1 (stereo not given)	0.4	-4.8	4.2	-0.1	/	/
COC(=O)C1=CN(C)C=C(C(=O)OC)C1c1ccc2c(c1)OCO2	0.1	-0.3	15.8	0.5	/	/
c1cnc2nc(SCc3cn4ccccc4n3)[nH]c2c1	6.8*	68.0*	0.5	-0.2	0.4	7.3	MITF confirm=10.2;AlphaScreen intf2=0.2
COc1ccc(CN2CCN(Cc3cc(OC)cc(OC)c3)CC2)cc1	17.3*	77.1*	-0.7	-0.1	-0.6	-13.5	MITF confirm=-5.5;AlphaScreen intf2=1.2
CCc1ccc(CN2CCN(Cc3ccc4c(c3)c3ccccc3n4CC)CC2)cc1	5.8*	69.7*	-3.1	-0.1	0.4	6.2	MITF confirm=8.0;AlphaScreen intf2=3.4
Cc1ccc(C)n1-c1ccccc1C(=O)O	0.3	0.8	0.2	-2.2	/	/
SMILES	GPR151 ag	MITF primary	TEAD-YAP inh	FBW7 act	GPR151 conf act	GPR119 counter	others
O=C(Nc1cc(Sc2ccc(F)cc2)cc([N+](=O)[O-])c1)c1oc(=O)c2ccccc2c1-c1ccccc1	-1.9	4.0	-4.0	0.1	/	/
CCOc1ccc(NC(=O)CSC2=C(C#N)C(c3ccco3)C(C(=O)Nc3ccccc3)=C(C)N2)cc1 (stereo not given)	5.0*	2.8	20.8	0.1	-0.7	-7.2
CC(C)/C=C/CN1CCc2nnc(CCNC(=O)Cc3ccc(F)cc3)n2CC1	-0.7	8.6	14.5	0.9	/	/
COc1cc(CN2CCN(Cc3ccc(Br)cc3)CC2)cc(OC)c1	6.1*	81.6*	-4.6	0.2	-1.3	-9.5	MITF confirm=10.7;AlphaScreen intf2=5.7
CCc1cc(OCCN2CCN(CC)CC2)ccc1Cl	7.0*	70.0*	-1.0	-0.1	-0.5	-9.0	MITF confirm=7.9;AlphaScreen intf2=17.3
COc1ccc2oc(=O)cc(CN3CCN(c4ncccn4)CC3)c2c1	-0.1	3.9	-5.0	-0.3	/	/
O=C(Nc1ccc(-c2nc3ccccc3o2)cc1)c1cc(I)ccc1Cl	7.4*	7.1	-15.1	0.0	-0.4	-5.5
COc1ccc2nc(Nc3nc(C)c(C)c(C)n3)nc(C)c2c1	0.6	20.4	-13.9	1.2	/	/
O=C1C2C3C=CC(O3)C2C(=O)N1c1ccc2c(c1)OCO2 (stereo not given)	-0.6	0.3	-12.5	-0.1	/	/
O=C1CCC(C(=O)OCc2ccc(Cl)cc2Cl)=NN1	1.8	11.6	12.5	-0.1	/	/
CC(C)c1ccc(N2C(=O)NC(=O)/C(=C/c3ccccc3O)C2=O)cc1	11.6*	13.6	10.1	0.0	0.2	-0.5
CC(C)Cc1ccc(C#N)c(SC2CC(=O)N(c3ccccc3)C2=O)n1 (stereo not given)	7.5*	-6.6	-33.4	-0.3	-0.2	-1.7
COc1ccc(-c2noc(N3CCCC(C(=O)N4CCCc5ccccc54)C3)n2)cc1 (stereo not given)	4.0	0.0	16.9	0.0	/	/
CCCN(CC1CC1)C(=O)C1CCN(Cc2ccc(C)cc2)CC1	5.2*	53.4*	3.1	0.3	-0.5	-2.0	MITF confirm=12.2;AlphaScreen intf2=7.0
CC1CC(=O)c2cnc(N3CCN(Cc4ccccc4)CC3)nc2C1 (stereo not given)	-0.9	10.2	-7.1	0.6	/	/
O=C(c1ccncc1)N1CCN(Cc2cccnc2)CC1	9.0*	67.6*	7.2	0.0	0.1	15.0	MITF confirm=-17.9;AlphaScreen intf2=-4.8
Cc1ccc(N(Cc2ccc(C(=O)NC(C)c3ccccc3)cc2)S(C)(=O)=O)cc1C (stereo not given)	5.5*	4.1	11.1	-0.2	-0.7	1.9
CC(=O)N(C1=C(N2CCCCC2)C(=O)c2ccccc2C1=O)c1ccc(F)c(F)c1	-2.6	34.5	5.5	-0.1	/	/
COc1ccc(NC(=O)C(=O)NCC(=O)Nc2ccc(C)c(Cl)c2)cc1	0.7	5.9	0.0	0.1	/	/
CCOC(=O)c1csc(NC(=O)Nc2ccc(Cl)cc2)n1	-1.1	-5.7	-7.2	-0.1	/	/
Cc1cc(N2CCC(C)CC2)nc2ccc(NC(=O)CCC(=O)N3CCN(C)CC3)cc12	1.0	8.9	-31.2	-0.1	/	/
CCN1CCN(CC#CCOc2ccccc2OC)CC1	9.7*	82.1*	7.5	0.1	-0.6	-10.3	MITF confirm=8.0;AlphaScreen intf2=13.4
CCOC(=O)c1ccc(Nc2ncnc3c2cnn3Cc2ccccc2)cc1	6.2*	25.4	2.2	0.2	-1.3	-13.7

Bioassay records: PubChem, The Scripps Research Institute Molecular Screening Center
